Assay [1] can be described thus: NCI Yeast Anticancer Drug Screen. Data for the rad50 strain (AID 155).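 Also: 0% = growth of vehicle-only cultures of the same strain.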 As to conditions: S. cerevisiae rad50 strain growth inhibition, active compounds read high. A digest of the protocol:
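Compounds were tested on a yeast strain with an engineered DNA damage repair alteration; the reported value is growth inhibition normalised to vehicle treatment.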

A short description of assay [2]: NCI Yeast Anticancer Drug Screen. Data for the mec2-1 strain (AID 157). To be noted: S. cerevisiae mec2-1 strain, active compounds read high. In short, it runs like this: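 Mutant yeast (mec2-1) grown with compound; growth inhibition relative to vehicle control reported.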
Assay [3] in a line: NCI Yeast Anticancer Drug Screen. Data for the sgs1 mgt1 strain (AID 161).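 Also: 0% = growth of cultures given vehicle only.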 As to conditions: S. cerevisiae sgs1 mgt1 strain, active compounds read high. In short, it runs like this:
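Percent growth inhibition was derived by comparing compound-exposed mutant yeast with vehicle-exposed cultures. The strain carries alterations in DNA damage repair.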

A short description of assay [4]: NCI Yeast Anticancer Drug Screen. Data for the cln2 rad14 strain (AID 165).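 Also: 0% = growth equal to vehicle treated cultures.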 As to conditions: S. cerevisiae cln2 rad14 strain, active compounds read high. A digest of the protocol:
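Readout is yeast growth inhibition versus vehicle-treated controls, using a strain with cln2 and rad14 alterations exposed to compound.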

The nature of assay [5]: NCI Yeast Anticancer Drug Screen. Data for the bub3 strain (AID 167). As to conditions: S. cerevisiae bub3 mutant strain, active compounds read high. In short, it runs like this:
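Growth of a checkpoint-deficient yeast mutant is measured after compound exposure. Values represent inhibition relative to vehicle.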

The nature of assay [6]: NCI Yeast Anticancer Drug Screen. Data for the mlh1 rad18 strain (AID 175). To be noted: S. cerevisiae mlh1 rad18 strain growth inhibition, active compounds read high. A digest of the protocol: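 Genetically defined yeast (DNA repair-deficient) exposed to compounds; growth inhibition determined relative to vehicle.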
Setting [7] is: at 5.0 µM (retest, dose inferred, filed as 0.5).
[8] abbreviates: at 50.0 µM (retest, dose inferred, filed as 5.0).

This is part of a sample that, as a whole, favours compounds with a hit. Of some 79,000 tested, about 15% had one in any assay. A number with no mark means an inactive call. Calls of active or inactive are those of the source. Rule as the data show it: active = growth inhibition above about 70%; inactive = the rest.

For `CCCCN=C(c1ccc(O)cc1)c1ccc(OC)cc1O`, the growth inhibition was -4% in assay [1] (setting [7]); 20% in assay [1] (setting [8]); 42.7% in assay [1] (at 50.0 µM); -1% in assay [2] (setting [7]); 15% in assay [2] (setting [8]); 18.6% in assay [2] (at 50.0 µM). In addition, the growth inhibition is -2% in assay [3] (setting [7]); 37% in assay [3] (setting [8]); 64.1% in assay [3] (at 50.0 µM); -3% in assay [4] (setting [7]); 20% in assay [4] (setting [8]); 26.6% in assay [4] (at 50.0 µM). In addition, the growth inhibition in assay [5] (setting [7]) was -5%; in assay [5] (setting [8]), 42%; in assay [5] (at 50.0 µM), 58%; in assay [6] (setting [7]) it was -4%; in assay [6] (setting [8]), 22%; in assay [6] (at 50.0 µM), 36%.
For the compound `CC(C)C(Sc1nc(-c2ccccc2)c(-c2ccccc2)[nH]1)C(=O)NN` (stereo not given), the growth inhibition in assay [1] (setting [7]) is -7%; in assay [1] (setting [8]), 91% (active); in assay [1] (at 50.0 µM), 90.2% (active); in assay [2] (setting [7]), -36%; in assay [2] (setting [8]), 96% (active); in assay [2] (at 50.0 µM), 33.4%. Moreover, the growth inhibition in assay [3] (setting [7]) was -3%; in assay [3] (setting [8]), 94% (active); in assay [3] (at 50.0 µM), 91.5% (active); in assay [4] (setting [7]) it was 17%; in assay [4] (setting [8]) it was 98% (active); in assay [4] (at 50.0 µM) it was 90% (active). Also, the growth inhibition in assay [5] (setting [7]) is 29%; in assay [5] (setting [8]) it was 98% (active); in assay [5] (at 50.0 µM), 89% (active); in assay [6] (setting [7]), -11%; in assay [6] (setting [8]), 96% (active); in assay [6] (at 50.0 µM), 89.4% (active).
Turning to `CC(=O)NC1=C(Sc2ccc(C)cc2)C(=O)c2ccccc2C1=O`, the growth inhibition is 63% in assay [1] (setting [7]); 98% (active) in assay [1] (setting [8]); 54.4% in assay [1] (at 50.0 µM); 96% (active) in assay [2] (setting [7]); 99% (active) in assay [2] (setting [8]); 10.1% in assay [2] (at 50.0 µM). Also, the growth inhibition is 72% (active) in assay [3] (setting [7]); 95% (active) in assay [3] (setting [8]); 29.8% in assay [3] (at 50.0 µM); 35% in assay [4] (setting [7]); 97% (active) in assay [4] (setting [8]); -32.6% in assay [4] (at 50.0 µM). For the same compound, the growth inhibition is 67% in assay [5] (setting [7]); 98% (active) in assay [5] (setting [8]); 42% in assay [5] (at 50.0 µM); 99% (active) in assay [6] (setting [7]); 99% (active) in assay [6] (setting [8]); 23.1% in assay [6] (at 50.0 µM).
In the case of `c1ccc(N=c2sc3ccccc3sc2=Nc2ccccc2)cc1`, the growth inhibition in assay [1] (setting [7]) is 94% (active); in assay [1] (setting [8]) it was 32%; in assay [1] (at 50.0 µM), 51%; in assay [2] (setting [7]), 56%; in assay [2] (setting [8]), 50%; in assay [2] (at 50.0 µM), 32.4%. The growth inhibition in assay [3] (setting [7]) is 71% (active); in assay [3] (setting [8]) it was 60%; in assay [3] (at 50.0 µM), 21.8%; in assay [4] (setting [7]) it was 96% (active); in assay [4] (setting [8]), 69%; in assay [4] (at 50.0 µM), 59.5%. In addition, the growth inhibition is 93% (active) in assay [5] (setting [7]); 76% (active) in assay [5] (setting [8]); 31.7% in assay [5] (at 50.0 µM); 93% (active) in assay [6] (setting [7]); 56% in assay [6] (setting [8]); -16% in assay [6] (at 50.0 µM).
For the compound `NC1=NC2=C(CCCC2)C(c2cccs2)S1` (stereo not given), the growth inhibition in assay [1] (setting [7]) was 57%; in assay [1] (setting [8]) it was 82% (active); in assay [1] (at 50.0 µM), 65.8%; in assay [2] (setting [7]), 39%; in assay [2] (setting [8]) it was 78% (active); in assay [2] (at 50.0 µM), 32.4%. The growth inhibition in assay [3] (setting [7]) is 76% (active); in assay [3] (setting [8]), 87% (active); in assay [3] (at 50.0 µM), 75.7% (active); in assay [4] (setting [7]) it was 45%; in assay [4] (setting [8]) it was 49%; in assay [4] (at 50.0 µM), 37%. Besides, the growth inhibition was 38% in assay [5] (setting [7]); 74% (active) in assay [5] (setting [8]); 61.7% in assay [5] (at 50.0 µM); 61% in assay [6] (setting [7]); 92% (active) in assay [6] (setting [8]); 60.6% in assay [6] (at 50.0 µM).
`C[n+]1c(/C=C/c2cccc([N+](=O)[O-])c2)sc2ccccc21`: the growth inhibition in assay [1] (setting [7]) was 10%; in assay [1] (setting [8]), 97% (active); in assay [1] (at 50.0 µM), 97.6% (active); in assay [2] (setting [7]), 15%; in assay [2] (setting [8]) it was 99% (active); in assay [2] (at 50.0 µM) it was 96.2% (active). The growth inhibition in assay [3] (setting [7]) was -1%; in assay [3] (setting [8]), 98% (active); in assay [3] (at 50.0 µM), 97.9% (active); in assay [4] (setting [7]), 14%; in assay [4] (setting [8]), 97% (active); in assay [4] (at 50.0 µM) it was 98.8% (active). Besides, the growth inhibition in assay [5] (setting [7]) was 7%; in assay [5] (setting [8]), 97% (active); in assay [5] (at 50.0 µM), 96% (active); in assay [6] (setting [7]) it was 13%; in assay [6] (setting [8]) it was 98% (active); in assay [6] (at 50.0 µM), 99.2% (active).
For `CCCNC(=O)C(=O)NNc1ccccc1`, the growth inhibition was 7% in assay [1] (setting [7]); 64% in assay [1] (setting [8]); 66.8% in assay [1] (at 50.0 µM); 6% in assay [2] (setting [7]); 62% in assay [2] (setting [8]); 59.1% in assay [2] (at 50.0 µM). The growth inhibition was 10% in assay [3] (setting [7]); 55% in assay [3] (setting [8]); 57% in assay [3] (at 50.0 µM); 11% in assay [4] (setting [7]); 79% (active) in assay [4] (setting [8]); 73.5% (active) in assay [4] (at 50.0 µM). Besides, the growth inhibition in assay [5] (setting [7]) was -2%; in assay [5] (setting [8]), 95% (active); in assay [5] (at 50.0 µM), 70.7% (active); in assay [6] (setting [7]), 14%; in assay [6] (setting [8]) it was 95% (active); in assay [6] (at 50.0 µM), 90.1% (active).
As for `CCCCCCCCCCCC(=O)NN`, the growth inhibition is 14% in assay [1] (setting [7]); 82% (active) in assay [1] (setting [8]); 97.4% (active) in assay [1] (at 50.0 µM); 12% in assay [2] (setting [7]); 43% in assay [2] (setting [8]); 97.6% (active) in assay [2] (at 50.0 µM). For the same compound, the growth inhibition is 6% in assay [3] (setting [7]); 68% in assay [3] (setting [8]); 98% (active) in assay [3] (at 50.0 µM); -3% in assay [4] (setting [7]); 65% in assay [4] (setting [8]); 97% (active) in assay [4] (at 50.0 µM). The growth inhibition in assay [5] (setting [7]) was 22%; in assay [5] (setting [8]), 52%; in assay [5] (at 50.0 µM), 95.3% (active); in assay [6] (setting [7]), 8%; in assay [6] (setting [8]), 82% (active); in assay [6] (at 50.0 µM), 97.8% (active).
As to `Clc1ccc([O][In]([O]c2ccc(Cl)cn2)[O]c2ccc(Cl)cn2)nc1`, the growth inhibition is 1% in assay [1] (setting [7]); 1% in assay [1] (setting [8]); 68.2% in assay [1] (at 50.0 µM); 8% in assay [2] (setting [7]); 8% in assay [2] (setting [8]); 72% (active) in assay [2] (at 50.0 µM). For the same compound, the growth inhibition was -1% in assay [3] (setting [7]); -1% in assay [3] (setting [8]); 56% in assay [3] (at 50.0 µM); -4% in assay [4] (setting [7]); -4% in assay [4] (setting [8]); 38.9% in assay [4] (at 50.0 µM). The growth inhibition in assay [5] (setting [7]) was -26%; in assay [5] (setting [8]), -26%; in assay [5] (at 50.0 µM) it was 48.2%; in assay [6] (setting [7]) it was -5%; in assay [6] (setting [8]), -5%; in assay [6] (at 50.0 µM), 53.8%.
On to `COc1cc(-c2nn3c(=O)n(-c4ccc(Cl)cc4)c(=O)nc3s2)cc(OC)c1OC`, for which the growth inhibition in assay [1] (setting [7]) was 6%; in assay [1] (setting [8]) it was -2%; in assay [1] (at 50.0 µM), 30.8%; in assay [2] (setting [7]), 0%; in assay [2] (setting [8]), 18%; in assay [2] (at 50.0 µM), -0.6%. Further, the growth inhibition was 1% in assay [3] (setting [7]); 4% in assay [3] (setting [8]); 20.9% in assay [3] (at 50.0 µM); 7% in assay [4] (setting [7]); -7% in assay [4] (setting [8]); 24% in assay [4] (at 50.0 µM). In addition, the growth inhibition is 1% in assay [5] (setting [7]); 17% in assay [5] (setting [8]); 3.3% in assay [5] (at 50.0 µM); -2% in assay [6] (setting [7]); 3% in assay [6] (setting [8]); 2.35% in assay [6] (at 50.0 µM).

These data come from PubChem BioAssay (NCI).
